Screening data: PubChem BioAssay, National Center for Advancing Translational Sciences (NCATS)
FMDV inh – High Throughput Screening for Foot and Mouth Disease Virus Antivirals | 1.2% of 410,000 active | FMDV antiviral cell-based qHTS | Potency, µM (highest dose often 57.9 µM), inactives show at the highest dose activity change, negative = inhibition, actives largely listed as inhibitors | AID 1159524, 2015; calls by dose curve; tested in HEK293T cells; note: read-out not given here; potency is the fitted concentration of half-maximal effect; nearly all actives have a fitted effect of over 45% in size
Lassa entry inh – qHTS for Inhibitors of binding or entry into cells for Lassa Virus; 1.2% of 300,000 active; Lassa virus pseudotype entry inhibition, cell reporter; AID 540256, 2011; Potency, µM (top dose mostly 37.9 µM), for inactives: at the highest dose activity change, negative = inhibition, usual class: inhibitors; calls by dose curve; tested in HEK293 cells; note: potency is the fitted concentration of half-maximal effect; nearly all actives have a fitted effect of over 50% in size
HCMV inh – qHTS Assay for inhibitors of the human cytomegalovirus (HCMV); HFF cells, HCMV-luciferase reporter, 72 h; active compounds read low; activity change, negative = inhibition, % at 57.5 µM; 4.5% of 410,000 active; AID 1259415, 2018; in the data active = activity change below about -60%; inconclusive = no clear call, values can overlap the other calls; inactive = above about -39%
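After 16 h attachment at 37C, HFF cells received test compound and HCMV-luciferase (1 PFU/cell); reporter luminescence read 72 h later, data normalized against buffer-only and known inhibitor Salinomycin.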
MARV entry inh – qHTS for inhibitors of binding or entry into cells for Marburg Virus | Marburg virus pseudotyped entry inhibition, cell reporter | 1.8% of 300,000 active | Potency, µM (titrated, usually from 37.8 µM), for inactives: at the highest dose activity change, negative = inhibition, actives largely listed as inhibitors | AID 540276, 2011; calls by dose curve; tested in HEK293 cells; note: potency is the fitted concentration of half-maximal effect
HCV inh – qHTS Assay for Inhibitors of Hepatitis C Virus (HCV). Huh7.5.1 HCVcc-Cre infection, luciferase reporter, 44 h. Potency, µM (titrated, usually from 41.8 µM), without a hit: top-dose activity change, negative = inhibition, usual class: inhibitors. 3.4% of 340,000 active; active = well fitted inhibition curve with a large enough effect; inconclusive = small, poorly fitted or top-dose-only effect, or another doubt; inactive = no such curve, though single readings can be large or run the other way; note: potency is the fitted concentration of half-maximal effect
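1,000 cells/well; 4 h culture; + compound; + HCVcc-Cre (~0.5 moi); 44 h; luciferase substrate, RT 15 min; read 15 sec.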
Starred values were filed as active, the others as inactive; [ ] = dose if it differs, or a comment. Most compounds without a hit are left out; they make up all but 7.9% or so of the library. % is set by controls: 0 for no effect and ±100 for the full control effect.

Screening CCOC(=O)N1CCN(Cc2nc3cc(NC(=O)c4ccccc4Cl)ccc3n2C(C)C)CC1 returned FMDV inh inconclusive, Lassa entry inh -19%[46.1 µM], HCMV inh -90* and MARV entry inh inconclusive.
`COc1ccc(-c2ccc3ccccc3n2)cc1` gave FMDV inh -15%, Lassa entry inh inconclusive, HCMV inh 42, MARV entry inh inconclusive and HCV inh inconclusive.
CCN(C(=O)Cn1cc(C(=O)c2ccc(F)cc2)c(=O)c2ccc(C)nc21)c1cccc(C)c1 was read as FMDV inh -16%, Lassa entry inh -6%[46.1 µM] and HCMV inh -33.
`Cc1cc(F)ccc1S(=O)(=O)N1CCCOC1CNC(=O)C(=O)NCCc1c[nH]c2ccccc12` (stereo not drawn) gave FMDV inh 32µM*, Lassa entry inh inconclusive, HCMV inh -36, MARV entry inh inconclusive and HCV inh 11µM*.
`COCCCNC(=O)CSc1nc(-c2ccc(OC)cc2)[nH]c1-c1ccc(OC)cc1` gave FMDV inh -7%, Lassa entry inh 6%[46.1 µM], HCMV inh -112* and MARV entry inh 4%[46.1 µM].
`CN(c1cccc(NC(=O)c2ccc(Cl)c(S(=O)(=O)Nc3ccccc3)c2)c1)S(C)(=O)=O` gave FMDV inh 19%, Lassa entry inh -24%, HCMV inh 2, MARV entry inh 3.7µM* and HCV inh 10µM*.
For CCOc1ccc(N(CC(=O)Nc2cccc(N(C)S(C)(=O)=O)c2)S(=O)(=O)c2ccccc2)cc1 the results were FMDV inh 16%, Lassa entry inh inconclusive, HCMV inh -64*, MARV entry inh inconclusive and HCV inh inconclusive.
Cc1ccc(C(=O)Nc2cc(-c3nc4ncccc4o3)ccc2C)c(C)c1 was read as FMDV inh -4%, Lassa entry inh 0%[46.1 µM], HCMV inh 4 and MARV entry inh 2%[46.1 µM].
For COc1ccc2c(c1)c(=O)c(C(=O)c1ccc(C)c(C)c1)cn2CC(=O)Nc1ccc2c(c1)OCCO2 the results were FMDV inh -4%, Lassa entry inh 1%[46.1 µM], HCMV inh 0 and MARV entry inh 2%[46.1 µM].
Cc1cccc(OCCCC(=O)Nc2ccc(Br)cc2)c1 was read as FMDV inh -20%, Lassa entry inh -4%, HCMV inh 37, MARV entry inh 11µM* and HCV inh inconclusive.
`COc1ccc2nc(NC(=O)Nc3ccccc3OC)sc2c1` gave FMDV inh -18%, Lassa entry inh inconclusive, HCMV inh 64, MARV entry inh inconclusive and HCV inh inconclusive.
`CC(Oc1ccccc1)C(=O)Nc1ccc(C(=O)OCc2cc(=O)n3nc(C4CC4)sc3n2)cc1` (stereo not drawn) gave FMDV inh 28µM*, Lassa entry inh inconclusive and HCMV inh inconclusive.
`NS(=O)(=O)c1ccc(NC(=O)c2ccc(S(=O)(=O)N3CCCCCC3)cc2)cc1` gave FMDV inh -11%, Lassa entry inh -6%, HCMV inh -64*, MARV entry inh -1% and HCV inh -1%.
`Cc1ccccc1NC(=O)C1CCN(C(=O)c2cnn(-c3ccccc3)c2-n2cccc2)CC1` gave FMDV inh -12%, Lassa entry inh -3%[46.1 µM], HCMV inh -14 and MARV entry inh inconclusive.
COc1ccc(-c2cc(C)nc(SCC(=O)c3cccc([N+](=O)[O-])c3)n2)cc1 was read as FMDV inh 10%, Lassa entry inh 5%, HCMV inh 1, MARV entry inh 2% and HCV inh 16µM*.
`O=C(NCc1ccccc1)c1cccc(COc2ccc3c(c2)CCC3)c1` gave FMDV inh -10%, Lassa entry inh inconclusive, HCMV inh 148, MARV entry inh inconclusive and HCV inh -9%.
For COc1ccc2nc(C)cc(SCC(=O)N/N=C/c3c(OC)ccc4ccccc34)c2c1 the results were FMDV inh inconclusive, Lassa entry inh -3%, HCMV inh -3, MARV entry inh inconclusive and HCV inh 1%.
`O=C(c1ccc2[nH]ccc2c1)N1CCOc2ccc(CN3CCN(c4ccccn4)CC3)cc2C1` gave FMDV inh 25µM*.
For O=C(Nc1ccc([N+](=O)[O-])cc1)c1ccc(Cn2cc([N+](=O)[O-])cn2)cc1 the results were FMDV inh inconclusive, HCMV inh -68* and HCV inh inconclusive.
